# Screens: PubChem BioAssay, Broad Institute
# mut p53 react: mutant p53 pathway re-activators, primary screen, cell-based, SW480, luciferase, single point, HTS. 1.5% of 28,000 active. SW480 PUMA-promoter luciferase, p53 mutant reactivation. AID 624151, 2012. activation, % at 9.98 µM; in the data active = activation above about 52%; inconclusive = no clear call, values can overlap the other calls
# MITF inhib: inhibitors of MITF, primary screen, MITF inhibitor project, cell-based, luminescence. AID 2240, 2010. 0.28% of 37,000 active. inhibition, % (no concentration beside the values). TRPM1 promoter luciferase, 24 h; in the data active = inhibition above about 85%; inconclusive = no clear call, values can overlap the other calls; inactive = below about 68%;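 note: human melanocyte line stably carrying TRPM1 promoter luciferase reporter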
# STK33 kin inh: STK33 kinase inhibitors, primary screen, biochemical, luminescence, ADP-Glo, MBP substrate; AID 2322, 2010; 0.44% of 27,000 active; inhibition, % at 12.5 µM; Serine/threonine-protein kinase 33 (Homo sapiens), Q9BYT3; in the data active = inhibition above about 20%; inconclusive = no clear call, values can overlap the other calls
# Target sequence (Q9BYT3 whole entry, looked up): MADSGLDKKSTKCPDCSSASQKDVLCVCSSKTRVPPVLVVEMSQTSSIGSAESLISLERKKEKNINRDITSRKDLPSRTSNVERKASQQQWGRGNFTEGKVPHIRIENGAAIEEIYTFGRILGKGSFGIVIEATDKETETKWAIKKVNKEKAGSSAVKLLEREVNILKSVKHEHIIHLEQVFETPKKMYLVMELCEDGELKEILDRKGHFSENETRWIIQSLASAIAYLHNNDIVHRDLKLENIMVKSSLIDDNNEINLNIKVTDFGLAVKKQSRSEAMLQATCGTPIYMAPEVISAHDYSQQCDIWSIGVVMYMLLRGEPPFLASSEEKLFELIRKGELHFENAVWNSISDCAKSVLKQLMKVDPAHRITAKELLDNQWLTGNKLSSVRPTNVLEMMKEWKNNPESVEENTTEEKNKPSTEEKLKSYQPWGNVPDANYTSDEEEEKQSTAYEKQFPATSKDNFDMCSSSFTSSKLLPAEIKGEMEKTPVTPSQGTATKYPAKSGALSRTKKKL
# NOMO-1 viab: NOMO-1 AML cell viability reduction, primary screen, STK33 inhibitor project, CellTiter-Glo luminescence. inhibition, % (no concentration beside the values). 7.5% of 37,000 active. NOMO-1 AML viability, 72 h; in the data active = inhibition above about 80%; inconclusive = no clear call, values can overlap the other calls
# * marks the source's active call; other numbers are inactive results; ? = inconclusive; . = not tested or not shown. This excerpt belongs to a sample that is enriched for hits.
SMILES,mut p53 react,MITF inhib,STK33 kin inh,NOMO-1 viab
COc1ccc2c(c1O)-c1cc(O)cc3c1[C@@H](C2)N(C)CC3,2.7,.,.,.
C[C@]12CC[C@@H](O)C[C@@H]1CC[C@@H]1[C@@H]2CC[C@]2(C)[C@@H](C(=O)CO)CC[C@@H]12,-2.6,.,.,.
C=CCN1CCc2cccc3c2[C@H]1Cc1ccc(O)c(O)c1-3,8.1,-8.6,2.8,114.4*
C=C1[C@@H](C)[C@H]2[C@H](Cc3ccccc3)NC(=O)[C@]23OC(=O)/C=C\[C@H](O)CCC[C@@H](C)C/C=C/[C@H]3[C@@H]1O,-68.2,21.3,-0.4,120.1*
CNc1ccc2oc(C[C@@H]3OC4(CC[C@@H]3C)O[C@H](C(C)C(=O)c3ccc[nH]3)[C@H](C)C[C@H]4C)nc2c1C(=O)O (some centres not stated),-74.9,105.0*,1.2,119.8*
O=C1CCC2(O)C3Cc4ccc(O)c5c4C2(CCN3CC2CC2)C1O5 (configuration not stated),10.3,.,.,.
CCOC(=O)c1c(C)n(Cc2ccccc2)c2ccc(OCC(O)CNC(C)(C)C)cc12 (configuration not stated),.,58.1,.,116.8*
OC[C@H]1O[C@@H](Oc2ccc(/C=C/c3cc(O)cc(O)c3)cc2O)[C@H](O)[C@@H](O)[C@@H]1O,6.4,.,-1.0,.
CC1(C)C(=O)C=C[C@@]2(C)C1C(=O)C(=O)[C@]1(C)C2CC[C@@]2(C)[C@H](c3ccoc3)C[C@H]3O[C@]321 (some centres not stated),.,107.9*,-8.2,107.9*
CCN1CC2(COC(=O)c3ccccc3N3C(=O)CC(C)C3=O)CCC(OC)C34C5CC6C(OC)CC(O)(C5C6OC)C(O)(C(OC)C23)C14 (configuration not stated),-1.9,.,.,.
CN1Cc2c(ccc3c2OCO3)C2C(O)Cc3cc4c(cc3C21)OCO4 (configuration not stated),.,22.9,-0.2,104.5*
CC1=CC(=O)C2=C(C)C[C@H](O)[C@@H]3[C@H](OC(=O)[C@@H]3C)[C@@H]12,3.3,.,0.1,.
COCc1cc(OC(=O)N(C)C)nc(COc2ccc(Cl)cc2)n1,-9.8,.,.,.
OC[C@H]1O[C@@H](n2cnc3cc(Cl)c(Cl)cc32)C(O)[C@H]1O (some centres not stated),21.9,-21.5,10.1,86.9*
O=C1C=C2C=C[C@@H]3C[C@@]2(O1)[C@H]1CCCCN31,-2.0,25.2,2.6,90.5*
CC(C)(C)NC[C@H](O)COc1cccc2[nH]c(C#N)cc12,-0.4,-6.7,-0.5,1.4
CNc1ccccc1C(=O)O,.,-8.6,-0.4,1.6
CCCCn1c(=O)c(C(=O)NCc2ccccn2)c(O)c2ccccc21,4.0,31.9,5.0,66.3
CC(C)(C)c1cc(C=C(C#N)C#N)cc(Br)c1O,-2.3,78.3,4.6,57.3
C[C@@H]1C[C@@H]([C@H](O)CC2CC(=O)NC(=O)C2)C(=O)[C@@H](C)C1,.,72.3,-4.2,113.9*
C=C1[C@@H](O)[C@]23C[C@@H]1[C@@H](O)C[C@H]2[C@@]12C4[C@@H]3C[C@@H]1[C@@](C)(CC[C@@H]2O)CN4CC,-10.5,.,.,.
CC1(C)C(C(=O)Nc2ccc(S(=O)(=O)c3ccc(NC(=O)C4C(C)(C)C4(C)C)cc3)cc2)C1(C)C,.,-8.7,.,-2.2
Clc1ccc(C2=CCCC3CCC2N3)cn1 (configuration not stated),7.2,.,.,.
Oc1ccc2c3c1OC1c4oc5ccccc5c4CC4(O)C(C2)N(CC2CC2)CCC314 (configuration not stated),11.8,.,.,.
CC(=O)OC[C@]12CCC(C)=C[C@H]1O[C@@H]1[C@H](O)[C@@H](OC(C)=O)[C@@]2(C)[C@]12CO2,.,92.0*,1.8,108.9*
SMILES,mut p53 react,MITF inhib,STK33 kin inh,NOMO-1 viab
CC(=O)OC1CCC2(C)C(=CCC3C4CCC(=O)C4(C)CCC32)C1 (configuration not stated),.,-1.9,0.6,9.8
Cc1ccc(S(=O)(=O)N2CCCCC2)cc1C(=O)Oc1cccc2cccnc12,.,-27.9,.,116.2*
CCN1C[C@]2(C)CC[C@H](OC)[C@@]34C2[C@H](O)C([C@@H]13)[C@@]1(OC)C[C@H](OC)[C@H]2C[C@@H]4[C@@H]1[C@H]2O,.,-13.2,-0.4,3.6
C=C(CO)C(=O)O[C@H]1C/C(C)=C\CC/C(CO)=C\[C@H]2OC(=O)C(=C)[C@H]12,.,-15.3,-3.6,122.5*
CCn1cnc2c(Nc3cccc(Cl)c3)nc(N[C@@H]3CCCC[C@@H]3N)nc21,-62.7,51.4,62.5*,99.7*
CC1=CC2/C=C(\C)CCC(O)C(O)/C=C/C(=O)C23C(=O)NC(CC(C)C)C3C1C (configuration not stated),.,89.5*,0.2,121.3*
Oc1cc2c(cc1O)C1c3ccccc3CNC1CC2 (configuration not stated),-2.9,.,.,.
COc1ccc(OC)c(NC(=S)NCCc2cnc[nH]2)c1,-8.3,-10.5,-2.2,38.0
CCC(C)(O)C(=O)O[C@H]1C(=O)O[C@@H]2C[C@H]3C(C)=CC(=O)[C@@H](O)[C@]3(C)[C@H]3[C@@]4(O)OC[C@]32[C@@H]1[C@@H](C)[C@H]4O (some centres not stated),.,91.6*,-3.2,124.1*
C/C=C(/C)C(=O)O[C@H]1C(C)=C2[C@H]([C@@H]1OC(=O)CCCCC)[C@@](C)(OC(C)=O)C[C@H](OC(=O)CCC)[C@@]1(O)[C@H]2OC(=O)[C@@]1(C)O,-17.8,69.3,2.2,99.4*
O=C(O)c1[nH]c2ccc(Cl)cc2c1CC(=O)N1CCC2(CC1)OCCO2,1.2,.,.,.
O=C(Cn1cc(C(=O)c2ccccc2)c2ccccc21)Nc1ccc(F)cc1,-9.6,37.9,-1.6,49.3
Cc1ccc(NC(=O)c2cccc(OC(=O)N(C)c3ccccc3)c2)cc1C,.,5.0,.,20.4
COC1CC(OC2CCC3(C)C(CCC4C3CCC3(C)C(C5=CC(=O)OC5)C(OC(C)=O)CC43O)C2)OC(C)C1OC1OC(COC2OC(CO)C(O)C(O)C2O)C(O)C(O)C1O (configuration not stated),-84.8,20.1,-0.4,109.6*
NCC(=O)Nc1ccc(Br)cc1C(=O)c1ccccc1,112.6*,-124.8,2.7,4.0
CC(=O)OC[C@]12C[C@H](O)C(C)=C[C@H]1O[C@@H]1[C@H](O)[C@@H](OC(C)=O)[C@@]2(C)[C@]12CO2,.,90.2*,-1.8,122.9*
CC[C@@]1(O)C(=O)OCc2c1cc1n(c2=O)Cc2cc3c(O)cccc3nc2-1,-77.7,66.5,2.1,119.3*
CC(=O)[C@H]1CC[C@H]2[C@@H]3CC[C@H]4C[C@H](O)CC[C@]4(C)[C@H]3CC[C@]12C,.,38.5,-12.3,39.6
COc1ccc(CC2(CCc3ccncc3)C(=O)NC(=O)N(c3cccc(C)c3)C2=O)c(OC)c1 (configuration not stated),0.2,-23.5,-0.3,16.6
C=C(CO)C(=O)O[C@H]1CC(=C)[C@@H]2C[C@H](O)C(=C)[C@@H]2[C@H]2OC(=O)C(=C)[C@@H]21,.,-44.9,4.8,120.8*
